Source: PubChem BioAssay (NCI)
About 83,000 compounds went through this panel and 20% of them were active in at least one assay; those are over-represented in the sample as a whole.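 48-hour exposure, single concentration, 96-well plates; percent growth endpoint where 0 means no net growth. Active: below 10.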 Activity calls are given as the source filed them.

What was measured:
Assay in all cases: NCI-60 one-dose screen, 48 h (100 = growth as untreated, 0 = no growth, -100 = all killed)
Settings in all cases: 10 µM unless noted
HCT-15 colon = test system: HCT-15 colon
HT29 colon = test system: HT29 colon
SNB-75 CNS = test system: SNB-75 CNS
SNB-19 CNS = test system: SNB-19 CNS
U251 CNS = test system: U251 CNS
PC-3 prostate = test system: PC-3 prostate
SK-MEL-5 melanoma = test system: SK-MEL-5 melanoma
UACC-62 melanoma = test system: UACC-62 melanoma
LOX IMVI melanoma = test system: LOX IMVI melanoma
SK-MEL-28 melanoma = test system: SK-MEL-28 melanoma
SK-MEL-2 melanoma = test system: SK-MEL-2 melanoma
EKVX NSCLC = test system: EKVX NSCLC
SN12C renal = test system: SN12C renal
UO-31 renal = test system: UO-31 renal
TK-10 renal = test system: TK-10 renal
ACHN renal = test system: ACHN renal
CAKI-1 renal = test system: CAKI-1 renal
A498 renal = test system: A498 renal
CCRF-CEM leukemia = test system: CCRF-CEM leukemia
MOLT-4 leukemia = test system: MOLT-4 leukemia

Measured: growth

O=C(Nc1cccc(Cl)c1)Oc1c(Cl)c(Cl)c(Cl)c(Cl)c1Cl
inactive: HCT-15 colon 100% | HT29 colon 96.3% | SNB-75 CNS 76.2% | SNB-19 CNS 99.1% | U251 CNS 102% | PC-3 prostate 86.9% | SK-MEL-5 melanoma 90.6% | UACC-62 melanoma 90% | LOX IMVI melanoma 95.9% | SK-MEL-28 melanoma 109% | SK-MEL-2 melanoma 100% | EKVX NSCLC 78.9% | SN12C renal 97.1% | UO-31 renal 72.1% | TK-10 renal 125% | ACHN renal 95.6% | CAKI-1 renal 88.2% | A498 renal 78.8% | CCRF-CEM leukemia 94.4% | MOLT-4 leukemia 96%

CCOC(=O)CC1CSC(N/N=C/c2ccc(O)cc2)=N1 (stereo not given)
inactive: HCT-15 colon 100% | HT29 colon 106% | SNB-75 CNS 93.4% | SNB-19 CNS 106% | U251 CNS 98.9% | PC-3 prostate 89.5% | SK-MEL-5 melanoma 102% | UACC-62 melanoma 102% | LOX IMVI melanoma 99% | SK-MEL-28 melanoma 107% | SK-MEL-2 melanoma 95.1% | EKVX NSCLC 103% | SN12C renal 105% | UO-31 renal 89.7% | TK-10 renal 91.5% | ACHN renal 105% | CAKI-1 renal 94.6% | A498 renal 108% | CCRF-CEM leukemia 115% | MOLT-4 leukemia 107%

CC1=C2[C@@H](CC1)[C@]1(C)O[C@@](C(C)C)(C[C@H]1OC(=O)CO)[C@H]2OC(=O)CCCc1ccccc1
inactive: HCT-15 colon 65.7% | HT29 colon 72.1% | SNB-75 CNS 90.8% | SNB-19 CNS 92.5% | U251 CNS 74.5% | PC-3 prostate 26.9% | SK-MEL-5 melanoma 66.8% | UACC-62 melanoma 40.2% | LOX IMVI melanoma 52.3% | SK-MEL-28 melanoma 90.2% | SK-MEL-2 melanoma 66.8% | EKVX NSCLC 94.1% | SN12C renal 54.9% | UO-31 renal 39.6% | TK-10 renal 88.4% | ACHN renal 56.7% | CAKI-1 renal 59.8% | A498 renal 59.3% | CCRF-CEM leukemia 31.8% | MOLT-4 leukemia 23.5%

Cc1nc2ccccc2c(/C=C/c2ccc(Cl)cc2)c1C(=O)/C=C/c1ccccc1
inactive: SNB-75 CNS 39.7% | PC-3 prostate 23.3% | SK-MEL-5 melanoma 13.7% | EKVX NSCLC 31.5% | SN12C renal 20.6% | TK-10 renal 17.7% | A498 renal 44%
active: HCT-15 colon -30.3% | HT29 colon -15.7% | SNB-19 CNS -16.2% | U251 CNS -74.3% | UACC-62 melanoma 0.158% | LOX IMVI melanoma -85.3% | SK-MEL-28 melanoma 8.62% | SK-MEL-2 melanoma -14.1% | UO-31 renal -38% | ACHN renal 5.92% | CAKI-1 renal 4.04% | CCRF-CEM leukemia 6.45% | MOLT-4 leukemia 5.35%

CCOC(=O)c1cc(C(=O)c2cc(OC)cc(OC)c2)n2ccccc12
inactive: HCT-15 colon 25.6% | HT29 colon 10.1% | SNB-75 CNS 20.5% | SNB-19 CNS 41.7% | U251 CNS 38.6% | PC-3 prostate 40.4% | SK-MEL-5 melanoma 27.4% | UACC-62 melanoma 30.9% | LOX IMVI melanoma 38.1% | SK-MEL-28 melanoma 67.3% | SK-MEL-2 melanoma 41.7% | EKVX NSCLC 73.7% | SN12C renal 66.9% | UO-31 renal 62% | TK-10 renal 55.9% | ACHN renal 48.6% | CAKI-1 renal 42.2% | A498 renal 28.8% | CCRF-CEM leukemia 34.6% | MOLT-4 leukemia 30.6%

CC(C)(C#N)c1cc(C(=O)Nc2cc(Nc3ncccc3-c3ncnc4nc[nH]c34)ccc2F)cc(C(F)(F)F)c1
inactive: HCT-15 colon 54% | HT29 colon 20.7% | SNB-75 CNS 37% | SNB-19 CNS 71.2% | U251 CNS 59.7% | PC-3 prostate 63.9% | SK-MEL-5 melanoma 24.4% | SK-MEL-28 melanoma 10.4% | EKVX NSCLC 62.8% | SN12C renal 55.2% | UO-31 renal 17.5% | TK-10 renal 68.5% | ACHN renal 44.4% | CAKI-1 renal 24.3% | CCRF-CEM leukemia 57% | MOLT-4 leukemia 57.6%
active: UACC-62 melanoma 3.16% | LOX IMVI melanoma -9.46% | SK-MEL-2 melanoma 5.07% | A498 renal -24.9%

COc1cccc(NC(=O)c2sc3nc(C)c(C(=O)c4ccccc4)cc3c2N)c1
active: A498 renal -2.09%
inactive: HCT-15 colon 87% | HT29 colon 102% | SNB-75 CNS 60.8% | SNB-19 CNS 78% | U251 CNS 82.8% | PC-3 prostate 89.9% | SK-MEL-5 melanoma 93.8% | UACC-62 melanoma 73.1% | LOX IMVI melanoma 97.8% | SK-MEL-28 melanoma 82.2% | SK-MEL-2 melanoma 93.7% | EKVX NSCLC 69.1% | SN12C renal 94.4% | UO-31 renal 93% | TK-10 renal 102% | ACHN renal 96.6% | CAKI-1 renal 63.2% | CCRF-CEM leukemia 99% | MOLT-4 leukemia 115%

COc1cccc(CNc2nnc(C)c(C)n2)c1O
inactive: HCT-15 colon 98.9% | HT29 colon 105% | SNB-75 CNS 100% | SNB-19 CNS 93.4% | U251 CNS 99.1% | PC-3 prostate 87.2% | SK-MEL-5 melanoma 91.6% | UACC-62 melanoma 97.1% | LOX IMVI melanoma 98.8% | SK-MEL-28 melanoma 109% | SK-MEL-2 melanoma 106% | EKVX NSCLC 104% | SN12C renal 96.7% | UO-31 renal 91.6% | TK-10 renal 108% | ACHN renal 110% | CAKI-1 renal 100% | A498 renal 95.3% | CCRF-CEM leukemia 101% | MOLT-4 leukemia 109%

Oc1ccc(Cc2ccc(O)c3ncccc23)c2cccnc12
inactive: HCT-15 colon 13.1% | HT29 colon 57.6% | SNB-75 CNS 12.9% | SNB-19 CNS 15.9% | LOX IMVI melanoma 16.7% | SK-MEL-28 melanoma 30.3% | CAKI-1 renal 16.2% | CCRF-CEM leukemia 17.4% | MOLT-4 leukemia 11.8%
active: U251 CNS 6.14% | PC-3 prostate 5.52% | SK-MEL-5 melanoma -47.3% | UACC-62 melanoma 1.18% | SK-MEL-2 melanoma -17.9% | EKVX NSCLC 8.21% | SN12C renal 8.11% | UO-31 renal 1.7% | TK-10 renal -9.53% | ACHN renal -4.29% | A498 renal 5.58%

C=C1CC[C@@H]2[C@](C)(COC(C)=O)[C@H](OC(C)=O)CC[C@@]2(C)[C@@H]1CC(Nc1ccc(S(=O)(=O)Nc2nccc(C)n2)cc1)C1=CCOC1=O (stereo not given in full)
active: HCT-15 colon -42% | HT29 colon -28.2% | SNB-75 CNS 9.66% | LOX IMVI melanoma -72.9% | SK-MEL-28 melanoma -7.05% | ACHN renal -37.2% | CCRF-CEM leukemia -19.2% | MOLT-4 leukemia -1.85%
inactive: SNB-19 CNS 53.6% | U251 CNS 14.6% | PC-3 prostate 41.5% | SK-MEL-5 melanoma 45% | UACC-62 melanoma 24.2% | SK-MEL-2 melanoma 40.1% | EKVX NSCLC 79.2% | SN12C renal 25.1% | UO-31 renal 33.4% | TK-10 renal 83% | CAKI-1 renal 61.4% | A498 renal 96.8%

O=C(Nc1ccccc1CNc1nc(Nc2ccc(OCCN3CCCC3)cc2)ncc1Cl)NC1CCCCC1
active: HT29 colon 9.11%
inactive: HCT-15 colon 60.7% | SNB-75 CNS 96.5% | SNB-19 CNS 91.6% | U251 CNS 70.4% | PC-3 prostate 84% | SK-MEL-5 melanoma 64.6% | UACC-62 melanoma 97.3% | LOX IMVI melanoma 84.7% | SK-MEL-28 melanoma 79.8% | SK-MEL-2 melanoma 115% | EKVX NSCLC 95% | SN12C renal 88.1% | UO-31 renal 56.3% | TK-10 renal 116% | ACHN renal 78.2% | CAKI-1 renal 94.3% | A498 renal 75.3% | CCRF-CEM leukemia 12% | MOLT-4 leukemia 72.3%

O=C1c2c(c3c4cccnc4[nH]c3c3ccc4ccccc4c23)C(=O)N1O
inactive: HCT-15 colon 69% | HT29 colon 27.9% | SNB-75 CNS 101% | SNB-19 CNS 29.7% | U251 CNS 15.2% | PC-3 prostate 43.1% | SK-MEL-5 melanoma 23.2% | UACC-62 melanoma 24.4% | SK-MEL-28 melanoma 46.1% | SK-MEL-2 melanoma 91% | EKVX NSCLC 97.7% | SN12C renal 26.5% | UO-31 renal 57.6% | TK-10 renal 133% | ACHN renal 45% | CAKI-1 renal 47% | A498 renal 84.7% | CCRF-CEM leukemia 15.3%
active: LOX IMVI melanoma -31.5% | MOLT-4 leukemia 6.42%

Cn1ncc(CC(=O)O)c1-n1nnc2cc(Cl)ccc2c1=O
inactive: HCT-15 colon 107% | HT29 colon 103% | SNB-75 CNS 81.1% | SNB-19 CNS 96% | U251 CNS 103% | PC-3 prostate 103% | SK-MEL-5 melanoma 110% | UACC-62 melanoma 94.8% | LOX IMVI melanoma 103% | SK-MEL-28 melanoma 144% | SK-MEL-2 melanoma 99.3% | EKVX NSCLC 86% | SN12C renal 92.5% | UO-31 renal 81.1% | TK-10 renal 90.7% | ACHN renal 94.3% | CAKI-1 renal 87.8% | A498 renal 134% | CCRF-CEM leukemia 98.1% | MOLT-4 leukemia 100%

O=C(OCc1ccc2c(Br)cc(Br)c(O)c2n1)N1CCN(C(=O)c2cc3ccccc3[nH]2)CC1
inactive: HCT-15 colon 19.6% | HT29 colon 59.6% | SNB-75 CNS 40.5% | SNB-19 CNS 31.6% | U251 CNS 12.9% | PC-3 prostate 27.5% | SK-MEL-5 melanoma 35.5% | UACC-62 melanoma 19% | LOX IMVI melanoma 28.7% | SK-MEL-28 melanoma 58.1% | SK-MEL-2 melanoma 44.8% | EKVX NSCLC 29.9% | SN12C renal 31.3% | UO-31 renal 12.8% | TK-10 renal 47.5% | ACHN renal 14.4% | CAKI-1 renal 23% | A498 renal 20.3% | CCRF-CEM leukemia 21.2% | MOLT-4 leukemia 35.5%

OC1CSSC1Cn1cnc2c(Nc3ccc(F)c(Cl)c3)ncnc21 (stereo not given)
active: MOLT-4 leukemia -27.1%
inactive: HCT-15 colon 92.5% | HT29 colon 83.2% | SNB-75 CNS 114% | SNB-19 CNS 90.4% | U251 CNS 84.3% | PC-3 prostate 80.5% | SK-MEL-5 melanoma 88.2% | UACC-62 melanoma 16.3% | LOX IMVI melanoma 47.9% | SK-MEL-28 melanoma 78.3% | SK-MEL-2 melanoma 93.3% | EKVX NSCLC 58.5% | SN12C renal 98.9% | UO-31 renal 44% | TK-10 renal 96.1% | ACHN renal 98.1% | CAKI-1 renal 105% | A498 renal 103% | CCRF-CEM leukemia 29.6%
